The other results are listed elsewhere or left out. Values without a mark were called inactive. Active and inactive are the calls of the source. Rule as the data show it: active = activation above about 21%; inactive = the rest.
Molecular target: Sphingosine 1-phosphate receptor 1 (Homo sapiens) (UniProt P21453)
Assay: activation of human S1P1 receptor – cell-based, counter-screen for S1P4 agonist project (AID 1563);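 also: 0% = vehicle wells and 100% = reference agonist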
Settings: S1P1 agonist cell-based assay, at 4.98 µM, stronger effect = higher value

Chain of Sphingosine 1-phosphate receptor 1 (Homo sapiens) (P21453 whole entry, looked up): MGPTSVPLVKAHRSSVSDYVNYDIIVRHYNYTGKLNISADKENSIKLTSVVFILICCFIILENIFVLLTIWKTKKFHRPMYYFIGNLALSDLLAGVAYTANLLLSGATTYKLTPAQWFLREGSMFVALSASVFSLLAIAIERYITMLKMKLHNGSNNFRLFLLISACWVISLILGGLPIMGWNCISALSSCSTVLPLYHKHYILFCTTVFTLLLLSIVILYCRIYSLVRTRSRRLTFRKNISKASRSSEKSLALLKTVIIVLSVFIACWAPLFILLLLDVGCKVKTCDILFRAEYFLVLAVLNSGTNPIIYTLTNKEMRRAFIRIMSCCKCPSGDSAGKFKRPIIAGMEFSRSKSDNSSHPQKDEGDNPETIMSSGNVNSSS

Compound | activation
CC(C)C(c1nnnn1C(C)(C)C)N1CCN(Cc2cccnc2)CC1 (configuration not stated) | -9.51%
CCC(=O)/C(=C(/O)c1ccccc1)c1nc2ccccc2[nH]1 | -4.01%
CSc1sc(C(=O)NNC(=O)c2ccc(Cl)cc2)c2c1C=CCC2 | 2.26%
CC(Oc1ccc(Br)cc1Br)C(=O)NC1CCCC1 (configuration not stated) | -6.64%
C=CCn1c(SCn2nnc3ccccc3c2=O)nnc1-c1ccc(Cl)cc1 | -1.97%
Cc1noc(C)c1COC(=O)COc1ccc(-c2ccccc2)cc1 | 0.9%
O=C(COC(=O)c1cc([N+](=O)[O-])ccc1NCc1ccccc1)NC1CCCCC1 | -7.16%
O=[N+]([O-])c1cccc(Nc2c3ccccc3nc3ccccc23)c1 | 11.6%
COc1ccc(-n2c(C)cc(C(=O)CN3C(=O)NC4(CCc5ccccc54)C3=O)c2C)cc1 (configuration not stated) | 1.51%
N/C(=N\OC(=O)Cc1ccc([N+](=O)[O-])cc1)c1ccccn1 | -7.04%
CCOc1ccc(-c2nnc(-c3ccco3)o2)cc1 | 2.5%
Cc1cc(C)nc(N(C#N)CC(=O)Nc2ccccc2)n1 | 0.75%
O=C(CSc1nncn1-c1cccnc1)N1CCOCC1 | 2.75%
Cc1cc(C)c(C#N)c(SCC(=O)NN2CC(=O)N(c3ccccc3F)CC2=O)n1 | -4.8%
COc1ccc(N2C(=O)C(Cc3ccccc3)NC2=S)cc1 (configuration not stated) | -2.28%
Cc1ccc(NC(=O)Nc2ccccc2)c(Br)c1 | 5.03%

Compound | activation
CCC(C)NC(=O)C1c2ccccc2Oc2ccccc21 (configuration not stated) | 0.8%
COc1ccccc1CNC(=O)CNC(=O)c1cn(-c2ccccc2OC)c(=O)c2ccccc12 | -2.71%
CC(=O)Nc1ccccc1NC(=O)c1cc(C)cc(C)c1 | -9.63%
Cc1cc(NC(=O)c2cc(-c3cccs3)on2)nn1Cc1ccc(Cl)cc1 | 4.89%
CCCCCNC(=O)c1cccnc1SCC(=O)Nc1ccccc1OC | 1.32%
CC1CCCC(NC(=O)COC(=O)[C@@H]2CC(O)CN2S(=O)(=O)c2ccc3c(c2)OCCO3)C1C (some centres not stated) | -5.42%
CC(=O)Nc1ccc(SCC(=O)Nc2ccccc2Oc2ccccc2)cc1 | -3.81%
COC(=O)CNC(=O)C(CCSC)NC(C)=O (configuration not stated) | -8.17%
CNC(=O)c1[nH]cnc1C(=O)N[C@@H](CC(C)C)C(=O)OCc1ccccc1 | 11.4%
CCn1c(CNC(=O)c2ccc(OC)c(OC)c2)nnc1SCC(=O)Nc1ccccc1 | 0.73%
COc1ccc(C2CC(c3cccs3)=NN2c2ccc(F)cc2)cc1OC (configuration not stated) | 16.6%
O=C(CSc1nnc(Nc2ccccc2)s1)Nc1cccnc1Cl | -2.54%
COC(=O)[C@@H]1CC[C@H](C)[C@@H](c2ccc(C)cc2)N1C(=O)c1ccc(/C=N/O[C@H](C)c2cn([C@@H]3COC[C@H]3O)nn2)cc1 | -3.45%
COc1ccc(C2CC(c3cccs3)=NN2c2ccccc2)cc1 (configuration not stated) | 43.8% (active)
O=C(COC(=O)Cc1ccc(F)cc1)Nc1cc(S(=O)(=O)N2CCOCC2)ccc1N1CCCC1 | 5.34%
O=C(CSc1ccc(-c2ccc(F)cc2)nn1)Nc1ccc2c(c1)OCCO2 | -2.21%

From PubChem BioAssay AID1563 (The Scripps Research Institute Molecular Screening Center, 2009)
